# Source: PubChem
# Rows were chosen to be rich in hits. Some 2.8% of all compounds tested hit in one or more screens of this group.
# PMP22 txn prim = Cell-based coincidence reporter assay to measure PMP22 gene transcription in S16 Pmp22-F2sN cells - Primary screen. 43,000 compounds, 2% hits. S16 Pmp22-F2sN Schwann cells, FLuc/NLuc coincidence luminescence, 24 h. Potency, µM (titrated, usually from 57.5 µM), inactives show top-dose activity change, negative = inhibition, actives largely listed as inhibitors. AID 1508649, 2021; active means clear falling dose curves in both reporters; inconclusive means both reporters move, but less clearly or upward; inactive means either reporter flat; the % is the NLuc reporter signal; further: potency means the concentration at half of the fitted maximal effect; on the % scale 0 is the no-effect control and ±100 the full control effect
#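 Transcriptional readout in edited S16(c9) cells: two luciferases reported from the Pmp22 locus, measured in turn after 24 h compound incubation.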
# GALC G270D act = A Novel Cell-Based Assay to Identify Small Molecules for B -Galactocerebrosidase; P54803; 145M-Twi-hGALC-G270D cells, HMU-beta-Gal fluorescence, 48 h; Potency, µM (highest dose often 57.5 µM), actives largely listed as activators; 45,000 compounds, 0.1% hits; further: potency means the concentration at half of the fitted maximal effect; 0% is about no effect; nearly all actives have a fitted effect of over 65% in size
#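 qHTS, 1536-well; 145M-Twi-hGALC-G270D cells (WT line also made) in DMEM/F12 + 10% FBS; compound incubation on live cells; HMU-β-gal 0.1 mM final, pH 5.2, NaTC; carbonate stop; fluorescence increase = enhanced residual activity.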
# pS6 MEF inh = Acumen qHTS Assay for Inhibitors of the mTORC1 Signaling Pathway in MEF (Tsc2-/-, p53-/-) Cells: Sytravon | Tsc2-/- p53-/- MEF, phospho-rpS6 immunofluorescence/PI, 24 h | Potency, µM (top dose mostly 38.3 µM), without a hit: at the top dose activity change, negative = inhibition, most hits filed as inhibitors | 44,000 compounds, 0.78% hits;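 further: potency means the concentration at half of the fitted maximal effect; plate controls were DMSO for no effect and rapamycin for full effect; nearly all actives have a fitted effect of over 50% in size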
#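 Immunofluorescence of rpS6 phosphorylation in Tsc2-/-, p53-/- MEFs after 24 h compound exposure, normalized to propidium iodide signal. Activity is expressed as % positive cells, thresholded with 7.5 nM rapamycin.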
# S16 F2sN tox = Cell viability qHTS assay in S16 Pmp22-F2sN cells. S16 Pmp22-F2sN Schwann cells (luciferase reporters placed in the Pmp22 gene) viability, CellTiter-Glo, 24 h. Potency, µM (top dose mostly 57.5 µM), for the others: at the top dose activity change, negative = cytotoxicity, usual class: cytotoxic. 43,000 compounds, 0.48% hits. AID 1508642, 2021; further: potency means the concentration at half of the fitted maximal effect; on the % scale 0 is the no-effect control and ±100 the full control effect; nearly all actives have a fitted effect of over 65% in size
#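 Luminescence from CellTiter-Glo, read by CCD camera after a 15 min room-temperature incubation, served as the viability signal. Reporter Schwann cells (S16 Pmp22-F2sN) had been treated with pin-transferred compounds for 24 h at 37C.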
# NLuc sat counter = Biochemical NLuc saturation counterscreen for small molecule modulators of PMP22 gene expression - Nano-Glo assay; Potency, µM (top dose mostly 57.5 µM), without a hit: at the top dose activity change, negative = inhibition, usual class: inhibitors; 690 compounds, 4% hits; Secreted NLuc enzyme (filtered S16 cell medium), Nano-Glo luminescence; AID 1508638, 2021; shares compounds with PMP22 txn prim; further: potency means the concentration at half of the fitted maximal effect; on the % scale 0 is the no-effect control and ±100 the full control effect
# NLuc Km counter = Biochemical coelenterazine-based NLuc counterscreen for small molecule modulators of PMP22 gene expression - Km assay; shares compounds with PMP22 txn prim; secreted NLuc enzyme, coelenterazine luminescence, Km conditions; Potency, µM (titrated, usually from 57.5 µM), for the others: at the top dose activity change, negative = inhibition, actives largely listed as inhibitors; 690 compounds, 5% hits; AID 1508639, 2021; further: potency means the concentration at half of the fitted maximal effect; on the % scale 0 is the no-effect control and ±100 the full control effect
# FLuc ctr PMP22 = Biochemical FLuc counterscreen for small molecule modulators of PMP22 gene expression; shares compounds with PMP22 txn prim; purified P. pyralis FLuc, luminescence, 10 min; Potency, µM (doses to about 57.5 µM), for inactives: top-dose activity, negative = inhibition, most hits filed as inhibitors; 690 tested, under 10 active; further: % of control where 0% means no effect
# S16 viab conf = Cell viability qHTS assay in S16 Pmp22-F2sN cells - Confirmatory screen. shares compounds with PMP22 txn prim. S16 Schwann cells viability, CellTiter-Glo ATP luminescence, 24 h. Potency, µM (top dose mostly 57.5 µM), for the others: at the top dose activity change, negative = viability loss, most hits filed as cytotoxic. 690 compounds, 7% hits; further: potency means the concentration at half of the fitted maximal effect; on the % scale 0 is the no-effect control and ±100 the full control effect
# PMP22 txn conf = Cell-based coincidence reporter assay to measure PMP22 gene transcription in S16 Pmp22-F2sN cells - Confirmatory screen. shares compounds with PMP22 txn prim. S16 Schwann cells Pmp22-F2sN, dual luciferase, 24 h. Potency, µM (top dose mostly 57.5 µM), without a hit: top-dose activity change, negative = inhibition, most hits filed as inhibitors. 690 compounds, 22% hits; active means clear falling dose curves in both reporters; inconclusive means both reporters move, but less clearly or upward; inactive means either reporter flat; the % is the FLuc reporter signal; further: potency means the concentration at half of the fitted maximal effect
# The depositor's hits bear a star; i = inactive; ? = inconclusive; . = no result shown. Unless noted, the call rests on the fitted dose curve; in most records, active means well fitted curve in the direction sought with a large enough effect; inconclusive means small, poorly fitted or top-dose-only effect, or another doubt; inactive means no such curve, though single readings can be large; an effect the other way counts as inactive or inconclusive.
SMILES,PMP22 txn prim,GALC G270D act,pS6 MEF inh,S16 F2sN tox,NLuc sat counter,NLuc Km counter,FLuc ctr PMP22,S16 viab conf,PMP22 txn conf
CCc1ccccc1Nc1cc(C(=O)NCCCN(C)C2CCCCC2)c2ccccc2n1,20µM*,i,?,?,-1.3%,2.2%,-4.3%,?,?
Cn1c(Oc2ccc(Cl)cc2)nc2c1c(=O)n(Cc1ccc(F)cc1)c(=O)n2C,1.4%,i,6.4%,1.7%,.,.,.,.,.
COc1ccccc1Nc1c2c(nc3ccc(NC(=O)c4ccccc4F)cc13)CCCC2,?,i,?,?,.,.,.,.,.
C=CCNc1nc(NCC=C)nc(N2CCN(C(c3ccc(F)cc3)c3ccc(F)cc3)CC2)n1,.,i,.,.,.,.,.,.,.
O=C(COc1ccc(F)cc1)Nc1ccc2nc(SCc3ccccc3)sc2c1,6.96µM*,i,-12.9%,17.0%,-0.6%,-1.0%,8.5%,-5.8%,?
